{"source": "the supplement of paper PMC8728848", "binders": {"B1": {"name": "PX14367A-bth-493-35-493 (Bacteroides thetaiotaomicron) (protein)", "chain": "VSSDQVAVAGNAERLFNGAWYNLFEYGTTYANIGYRALQCQDDMMASDVVSRPKYGFNSSYQFNDVAIPSDGRTSFAWYLIYKTIDNCNTAISIKGDSEELRQAQGQALALRAFCYLHLVQHYQFTYLKDKDAPCVPIYTEPTTSGTKPKGKSTVAQVYQQIFDDLNLAQDYLTNYVRKGDGQKFKPNTDVVNGLMARAYLLTGQWGEAAKAAEAARKGYSLMTTTAEYEGFNNISNKEWIWGSPQTLSQSDASYNFYYLDATYVGAYSSFMADPHLMDTFVKGDIRLPLFQWMREGYLGYKKFHMRSDDTADLVLMRSAEMYLIEAEAKVRDGVALDQAVAPLNTLRTARGVGNYDVTGKTKEQVIDEILMERRRELWGEGFGITDVLRNQKAVERMALSEDMQKTEVDCWQEGGSFAKRNPLGHWFLNFPDGKAFSANSSYYLYAIPEKEINANPNL"}}, "experiment_in_all_cases": "glycan array binding signal (z-score within array); higher = stronger binding", "conditions_in_all_cases": "glycan notation: IUPAC condensed, linker removed", "key": {"[1]": {"target": "Fuc(a1-2)Gal6S(b1-4)Glc6S", "method_in_brief": "(§1)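 The binding signal is a Z-score computed within each array and averaged over linkers. Arrays of the same protein sequence at different concentrations or buffers were also averaged together. Data originate from 3228 arrays in the Consortium for Functional Glycomics database, kept only where the protein sequence was available.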"}, "[2]": {"target": "Fuc(a1-2)[Gal(a1-3)]Gal(b1-3)GlcNAc(b1-3)GalNAc", "method_in_brief": "as §1"}, "[3]": {"target": "Fuc(a1-2)[Gal(a1-4)]Gal(b1-4)GlcNAc", "method_in_brief": "as §1"}, "[4]": {"target": "Fuc(a1-2)[GalNAc(a1-3)]Gal(b1-3)GalNAc(b1-3)Gal(a1-4)Gal(b1-4)Glc", "method_in_brief": "as §1"}, "[5]": {"target": "Fuc(a1-2)[GalNAc(a1-3)]Gal(b1-3)GlcNAc(b1-2)Man(a1-3)[Fuc(a1-2)[GalNAc(a1-3)]Gal(b1-3)GlcNAc(b1-2)Man(a1-6)]Man(b1-4)GlcNAc(b1-4)GlcNAc", "method_in_brief": "as §1"}, "[6]": {"target": "Fuc(a1-2)[GalNAc(a1-3)]Gal(b1-4)[Fuc(a1-3)]GlcNAc", "method_in_brief": "as §1"}, "[7]": {"target": "Fuc(a1-3)[Gal(b1-4)]GlcNAc(b1-2)Man(a1-3)[Fuc(a1-3)[Gal(b1-4)]GlcNAc(b1-2)Man(a1-6)]Man(b1-4)GlcNAc(b1-4)[Fuc(a1-6)]GlcNAc", "method_in_brief": "as §1"}, "[8]": {"target": "Fuc(a1-3)[Gal(b1-4)]GlcNAc(b1-3)Gal(b1-4)[Fuc(a1-3)]GlcNAc", "method_in_brief": "as §1"}, "Gal(a1-2)Gal": {"target": "Gal(a1-2)Gal", "method_in_brief": "as §1"}, "[9]": {"target": "Gal(a1-3)Gal(b1-4)GlcNAc(b1-2)Man(a1-3)[Gal(a1-3)Gal(b1-4)GlcNAc(b1-2)Man(a1-6)]Man(b1-4)GlcNAc(b1-4)GlcNAc", "method_in_brief": "as §1"}, "[10]": {"target": "Gal(b1-3)GlcNAc(b1-2)Man(a1-3)[GlcNAc(b1-4)][Gal(b1-3)GlcNAc(b1-2)Man(a1-6)]Man(b1-4)GlcNAc(b1-4)GlcNAc", "method_in_brief": "as §1"}, "[11]": {"target": "Gal(b1-3)GlcNAc(b1-3)Gal(b1-3)GlcNAc", "method_in_brief": "as §1"}, "[12]": {"target": "Gal(b1-3)[Fuc(a1-4)]GlcNAc", "method_in_brief": "as §1"}, "[13]": {"target": "Gal(b1-3)[Fuc(a1-4)]GlcNAc(b1-3)Gal(b1-3)[Fuc(a1-4)]GlcNAc", "method_in_brief": "as §1"}, "[14]": {"target": "Gal(b1-3)[GlcNAc(b1-6)]GalNAc", "method_in_brief": "as §1"}, "[15]": {"target": "Gal(b1-4)GlcNAc(b1-2)Man(a1-3)[Gal(b1-4)GlcNAc(b1-2)Man(a1-6)]Man(b1-4)GlcNAc(b1-4)GlcNAc", "method_in_brief": "as §1"}, "[16]": {"target": "Gal(b1-4)GlcNAc(b1-2)Man(a1-3)[Gal(b1-4)GlcNAc(b1-2)Man(a1-6)][GlcNAc(b1-4)]Man(b1-4)GlcNAc(b1-4)[Fuc(a1-6)]GlcNAc", "method_in_brief": "as §1"}, "[17]": {"target": "Gal(b1-4)GlcNAc(b1-2)Man(a1-3)[Man(a1-6)]Man(b1-4)GlcNAc(b1-4)GlcNAc", "method_in_brief": "as §1"}, "[18]": {"target": "Gal(b1-4)GlcNAc(b1-2)Man(a1-6)[GlcNAc(b1-2)Man(a1-3)]Man(b1-4)GlcNAc(b1-4)GlcNAc", "method_in_brief": "as §1"}, "[19]": {"target": "Gal(b1-4)GlcNAc(b1-2)[Gal(b1-4)GlcNAc(b1-4)]Man(a1-3)[Gal(b1-4)GlcNAc(b1-2)[Gal(b1-4)GlcNAc(b1-6)]Man(a1-6)]Man(b1-4)GlcNAc(b1-4)GlcNAc", "method_in_brief": "as §1"}, "[20]": {"target": "Gal(b1-4)GlcNAc(b1-2)[Gal(b1-4)GlcNAc(b1-6)]Man(a1-6)[Gal(b1-4)GlcNAc(b1-2)Man(a1-3)]Man(b1-4)GlcNAc(b1-4)[Fuc(a1-6)]GlcNAc", "method_in_brief": "as §1"}, "[21]": {"target": "Gal(b1-4)GlcNAc(b1-3)Gal(b1-4)GlcNAc", "method_in_brief": "as §1"}, "[22]": {"target": "Gal(b1-4)GlcNAc(b1-3)Gal(b1-4)GlcNAc(b1-2)Man(a1-3)[Gal(b1-4)GlcNAc(b1-3)Gal(b1-4)GlcNAc(b1-2)Man(a1-6)]Man(b1-4)GlcNAc(b1-4)GlcNAc", "method_in_brief": "as §1"}, "[23]": {"target": "Gal(b1-4)GlcNAc(b1-3)Gal(b1-4)GlcNAc(b1-2)Man(a1-3)[Gal(b1-4)GlcNAc(b1-3)Gal(b1-4)GlcNAc(b1-2)Man(a1-6)]Man(b1-4)GlcNAc(b1-4)[Fuc(a1-6)]GlcNAc", "method_in_brief": "as §1"}, "[24]": {"target": "Gal(b1-4)GlcNAc(b1-3)Gal(b1-4)GlcNAc(b1-3)Gal(b1-4)GlcNAc(b1-2)Man(a1-3)[Gal(b1-4)GlcNAc(b1-3)Gal(b1-4)GlcNAc(b1-3)Gal(b1-4)GlcNAc(b1-2)Man(a1-6)]Man(b1-4)GlcNAc(b1-4)GlcNAc", "method_in_brief": "as §1"}, "[25]": {"target": "Gal(b1-4)GlcNAc(b1-3)Gal(b1-4)GlcNAc(b1-3)Gal(b1-4)GlcNAc(b1-2)Man(a1-3)[Gal(b1-4)GlcNAc(b1-3)Gal(b1-4)GlcNAc(b1-3)Gal(b1-4)GlcNAc(b1-2)Man(a1-6)]Man(b1-4)GlcNAc(b1-4)[Fuc(a1-6)]GlcNAc", "method_in_brief": "as §1"}, "[26]": {"target": "Gal(b1-4)GlcNAc(b1-3)Gal(b1-4)GlcNAc(b1-3)Gal(b1-4)GlcNAc(b1-3)Gal(b1-4)GlcNAc(b1-2)Man(a1-3)[Gal(b1-4)GlcNAc(b1-3)Gal(b1-4)GlcNAc(b1-3)Gal(b1-4)GlcNAc(b1-3)Gal(b1-4)GlcNAc(b1-2)Man(a1-6)]Man(b1-4)GlcNAc(b1-4)GlcNAc", "method_in_brief": "as §1"}}, "note": "This is one part of a sample in which the strongest signals are shown more often than they occur.", "data": [{"binder": "B1", "values": [{"measurement": "glycan array binding signal (z-score)", "setting": "[1]", "value": -0.358}, {"measurement": "glycan array binding signal (z-score)", "setting": "[2]", "value": -0.51}, {"measurement": "glycan array binding signal (z-score)", "setting": "[3]", "value": -0.256}, {"measurement": "glycan array binding signal (z-score)", "setting": "[4]", "value": -0.668}, {"measurement": "glycan array binding signal (z-score)", "setting": "[5]", "value": 0.408}, {"measurement": "glycan array binding signal (z-score)", "setting": "[6]", "value": -0.482}, {"measurement": "glycan array binding signal (z-score)", "setting": "[7]", "value": -0.25}, {"measurement": "glycan array binding signal (z-score)", "setting": "[8]", "value": -0.421}, {"measurement": "glycan array binding signal (z-score)", "setting": "Gal(a1-2)Gal", "value": -0.084}, {"measurement": "glycan array binding signal (z-score)", "setting": "[9]", "value": 3.93}, {"measurement": "glycan array binding signal (z-score)", "setting": "[10]", "value": 1.39}, {"measurement": "glycan array binding signal (z-score)", "setting": "[11]", "value": -0.152}, {"measurement": "glycan array binding signal (z-score)", "setting": "[12]", "value": -0.11}, {"measurement": "glycan array binding signal (z-score)", "setting": "[13]", "value": -0.392}, {"measurement": "glycan array binding signal (z-score)", "setting": "[14]", "value": -0.406}, {"measurement": "glycan array binding signal (z-score)", "setting": "[15]", "value": 1.44}, {"measurement": "glycan array binding signal (z-score)", "setting": "[16]", "value": -0.354}, {"measurement": "glycan array binding signal (z-score)", "setting": "[17]", "value": 3.6}, {"measurement": "glycan array binding signal (z-score)", "setting": "[18]", "value": -0.174}, {"measurement": "glycan array binding signal (z-score)", "setting": "[19]", "value": -0.334}, {"measurement": "glycan array binding signal (z-score)", "setting": "[20]", "value": -0.167}, {"measurement": "glycan array binding signal (z-score)", "setting": "[21]", "value": -0.81}, {"measurement": "glycan array binding signal (z-score)", "setting": "[22]", "value": 3.94}, {"measurement": "glycan array binding signal (z-score)", "setting": "[23]", "value": 7.69}, {"measurement": "glycan array binding signal (z-score)", "setting": "[24]", "value": 2.81}, {"measurement": "glycan array binding signal (z-score)", "setting": "[25]", "value": 2.6}, {"measurement": "glycan array binding signal (z-score)", "setting": "[26]", "value": 1.4}]}]}
